# From article PMC7862700, “An all-to-all approach to the identification of sequence-specific readers for epigenetic DNA modifications on cytosine”
# Experiments:
# Test in all cases: DAPPL (digital affinity profiling via proximity ligation, sequencing); 10 mM Tris-HCl pH 7.5, 50 mM NaCl, 1 mM DTT, 4% glycerol, room temperature, 30 min; GST-TFs on glutathione beads, 16-mer random dsDNA library, 0.1% formaldehyde crosslink after washing; high values mean tight binding
# [1] = molecular target: T1, FEV (Homo sapiens, UniProt Q99581 1-238); conditions: protein: recombinant; tags: N-terminal GST; dsDNA, one strand shown
# T1 sequence: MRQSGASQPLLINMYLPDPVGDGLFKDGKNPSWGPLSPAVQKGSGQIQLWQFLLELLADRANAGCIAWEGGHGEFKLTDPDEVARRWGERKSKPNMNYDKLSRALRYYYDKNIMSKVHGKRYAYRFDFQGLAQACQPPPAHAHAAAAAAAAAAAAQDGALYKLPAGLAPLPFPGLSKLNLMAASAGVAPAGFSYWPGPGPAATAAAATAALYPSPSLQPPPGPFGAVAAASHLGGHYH
# Procedure, shortened: (§1)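 After expression in yeast as GST fusions, human transcription factors were bound to glutathione beads, DNA-barcoded and mixed with a tag-only sample. The pools were incubated with 200 nmole of a 16-mer random double-stranded DNA library in Tris/NaCl/DTT/glycerol buffer (30 min, room temperature), washed and crosslinked with 0.1% formaldehyde. Proximity ligation with BsaI/T4 ligase ran for 1 h at 37 °C, before PCR amplification and sequencing on an Illumina NextSeq500. Binding signal is a hexamer's read frequency for a factor divided by its frequency for the tag-only sample.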
# [2] = molecular target: ETV5 (Homo sapiens, UniProt P41161 1-510); conditions: protein: recombinant; tags: N-terminal GST; dsDNA, one strand shown
# Chain of ETV5 (P41161 whole entry): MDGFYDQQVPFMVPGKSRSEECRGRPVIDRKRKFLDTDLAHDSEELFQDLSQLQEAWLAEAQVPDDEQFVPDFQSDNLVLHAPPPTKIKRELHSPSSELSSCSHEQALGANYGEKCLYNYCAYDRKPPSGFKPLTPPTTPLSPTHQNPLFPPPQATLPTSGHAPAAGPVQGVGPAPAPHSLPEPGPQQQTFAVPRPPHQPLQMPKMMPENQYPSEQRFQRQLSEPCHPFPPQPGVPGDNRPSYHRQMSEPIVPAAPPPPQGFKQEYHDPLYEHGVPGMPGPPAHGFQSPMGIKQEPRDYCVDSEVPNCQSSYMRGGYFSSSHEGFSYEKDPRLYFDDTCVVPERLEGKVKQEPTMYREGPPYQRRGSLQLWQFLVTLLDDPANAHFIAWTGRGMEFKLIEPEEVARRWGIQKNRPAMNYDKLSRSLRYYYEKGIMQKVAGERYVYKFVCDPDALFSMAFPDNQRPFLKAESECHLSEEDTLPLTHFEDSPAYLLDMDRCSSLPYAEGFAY
# Procedure, shortened: as §1
# [3] = molecular target: HSF1 (Homo sapiens, UniProt Q00613 1-529); conditions: protein: recombinant; tags: N-terminal GST; chain copies: 3; dsDNA, one strand shown
# Chain of HSF1 (Q00613 whole entry): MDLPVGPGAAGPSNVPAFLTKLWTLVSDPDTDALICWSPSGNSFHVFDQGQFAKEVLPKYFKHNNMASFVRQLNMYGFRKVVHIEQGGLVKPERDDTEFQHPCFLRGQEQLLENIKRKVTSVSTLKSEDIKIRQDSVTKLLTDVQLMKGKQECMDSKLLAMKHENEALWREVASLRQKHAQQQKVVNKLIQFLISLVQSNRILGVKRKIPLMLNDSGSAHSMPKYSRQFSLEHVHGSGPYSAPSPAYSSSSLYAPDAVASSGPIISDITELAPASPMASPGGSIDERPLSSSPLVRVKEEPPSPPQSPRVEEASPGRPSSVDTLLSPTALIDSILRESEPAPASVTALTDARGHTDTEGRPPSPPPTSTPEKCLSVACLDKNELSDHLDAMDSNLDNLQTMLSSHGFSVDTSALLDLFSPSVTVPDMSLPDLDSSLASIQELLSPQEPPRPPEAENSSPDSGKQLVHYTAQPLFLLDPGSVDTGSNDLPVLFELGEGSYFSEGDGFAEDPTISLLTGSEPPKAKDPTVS
# Procedure, shortened: as §1
# [4] = molecular target: T2, SPIC (Homo sapiens, UniProt Q8N5J4 1-248); conditions: protein: recombinant; tags: N-terminal GST; dsDNA, one strand shown
# T2 sequence: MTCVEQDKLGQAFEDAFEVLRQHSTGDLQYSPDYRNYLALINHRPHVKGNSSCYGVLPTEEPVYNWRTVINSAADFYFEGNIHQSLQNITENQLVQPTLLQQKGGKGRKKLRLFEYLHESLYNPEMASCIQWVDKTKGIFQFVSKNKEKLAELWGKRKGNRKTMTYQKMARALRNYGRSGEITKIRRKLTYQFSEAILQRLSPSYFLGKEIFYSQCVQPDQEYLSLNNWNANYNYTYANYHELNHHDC
# Procedure, shortened: as §1
# [5] = molecular target: ELF4 (Homo sapiens, UniProt Q99607 1-663); conditions: protein: recombinant; tags: N-terminal GST; dsDNA, one strand shown
# Chain of ELF4 (Q99607 whole entry): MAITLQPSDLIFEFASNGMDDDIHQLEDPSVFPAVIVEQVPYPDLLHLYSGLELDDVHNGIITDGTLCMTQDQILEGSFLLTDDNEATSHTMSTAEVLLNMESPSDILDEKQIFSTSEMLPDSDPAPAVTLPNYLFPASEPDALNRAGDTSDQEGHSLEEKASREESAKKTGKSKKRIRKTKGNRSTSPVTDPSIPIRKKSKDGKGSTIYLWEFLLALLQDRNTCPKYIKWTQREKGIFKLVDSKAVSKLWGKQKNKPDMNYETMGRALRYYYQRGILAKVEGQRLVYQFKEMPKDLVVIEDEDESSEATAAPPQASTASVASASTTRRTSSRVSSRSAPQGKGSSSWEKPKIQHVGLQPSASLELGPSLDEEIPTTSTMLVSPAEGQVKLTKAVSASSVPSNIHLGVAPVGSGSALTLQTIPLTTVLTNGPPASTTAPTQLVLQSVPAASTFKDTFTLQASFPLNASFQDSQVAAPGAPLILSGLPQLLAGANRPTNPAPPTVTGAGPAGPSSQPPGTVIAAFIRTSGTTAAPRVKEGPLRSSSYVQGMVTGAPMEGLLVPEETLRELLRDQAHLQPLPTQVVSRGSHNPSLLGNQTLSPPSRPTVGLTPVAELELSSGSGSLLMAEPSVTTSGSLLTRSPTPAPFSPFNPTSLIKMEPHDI
# Procedure, shortened: as §1
# [6] = molecular target: T3, ELK4 (Homo sapiens, UniProt P28324-2 1-405); conditions: protein: recombinant; tags: N-terminal GST; dsDNA, one strand shown
# T3 sequence: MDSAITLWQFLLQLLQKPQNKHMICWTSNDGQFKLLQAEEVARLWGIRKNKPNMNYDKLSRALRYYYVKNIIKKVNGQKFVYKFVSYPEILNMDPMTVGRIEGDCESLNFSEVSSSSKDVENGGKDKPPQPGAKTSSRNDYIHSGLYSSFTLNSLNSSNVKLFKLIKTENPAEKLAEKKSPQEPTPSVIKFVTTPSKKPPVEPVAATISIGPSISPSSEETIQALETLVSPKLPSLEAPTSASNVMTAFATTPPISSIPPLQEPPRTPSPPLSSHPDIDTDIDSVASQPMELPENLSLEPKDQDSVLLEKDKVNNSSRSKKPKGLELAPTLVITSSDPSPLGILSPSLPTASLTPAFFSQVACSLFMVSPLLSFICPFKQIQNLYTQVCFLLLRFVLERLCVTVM
# Procedure, shortened: as §1
# [7] = molecular target: T4, ETV2 (Homo sapiens, UniProt O00321 1-342); conditions: protein: recombinant; tags: N-terminal GST; dsDNA, one strand shown
# T4 sequence: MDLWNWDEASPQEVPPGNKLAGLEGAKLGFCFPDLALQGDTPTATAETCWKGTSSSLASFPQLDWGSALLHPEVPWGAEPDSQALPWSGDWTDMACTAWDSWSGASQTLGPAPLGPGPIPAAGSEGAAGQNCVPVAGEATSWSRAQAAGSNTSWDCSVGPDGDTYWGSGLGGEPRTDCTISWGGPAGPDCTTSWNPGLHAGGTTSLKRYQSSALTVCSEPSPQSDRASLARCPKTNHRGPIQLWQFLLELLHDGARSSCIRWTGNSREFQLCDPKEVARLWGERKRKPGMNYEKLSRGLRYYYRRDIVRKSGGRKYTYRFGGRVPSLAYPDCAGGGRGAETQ
# Procedure, shortened: as §1
# [8] = molecular target: T5, ELF3 (Homo sapiens, UniProt P78545 1-371); conditions: protein: recombinant; tags: N-terminal GST; dsDNA, one strand shown
# T5 sequence: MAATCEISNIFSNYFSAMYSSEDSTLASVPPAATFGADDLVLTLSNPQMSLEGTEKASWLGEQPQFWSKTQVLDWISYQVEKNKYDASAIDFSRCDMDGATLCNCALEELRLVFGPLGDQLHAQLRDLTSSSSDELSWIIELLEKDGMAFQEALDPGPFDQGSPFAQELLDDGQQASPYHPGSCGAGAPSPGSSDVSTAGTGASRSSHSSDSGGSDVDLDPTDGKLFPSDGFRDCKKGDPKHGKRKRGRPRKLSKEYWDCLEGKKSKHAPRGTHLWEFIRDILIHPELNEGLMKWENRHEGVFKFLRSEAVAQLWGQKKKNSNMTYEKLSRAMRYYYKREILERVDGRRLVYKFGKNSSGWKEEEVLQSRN
# Procedure, shortened: as §1
# [9] = molecular target: CRX (Homo sapiens, UniProt O43186 1-299); conditions: protein: recombinant; tags: N-terminal GST; dsDNA, one strand shown
# Chain of CRX (O43186 whole entry): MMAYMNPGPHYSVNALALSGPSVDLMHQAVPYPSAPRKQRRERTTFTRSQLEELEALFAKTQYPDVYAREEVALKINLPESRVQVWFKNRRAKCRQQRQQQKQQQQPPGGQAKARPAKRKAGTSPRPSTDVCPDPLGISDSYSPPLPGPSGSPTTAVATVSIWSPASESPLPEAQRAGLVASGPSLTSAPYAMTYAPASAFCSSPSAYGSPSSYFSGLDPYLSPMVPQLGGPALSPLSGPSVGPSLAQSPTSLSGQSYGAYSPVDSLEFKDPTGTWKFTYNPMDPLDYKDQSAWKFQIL
# Procedure, shortened: as §1
# [10] = molecular target: ETV1 (Homo sapiens, UniProt P50549 1-477); conditions: protein: recombinant; tags: N-terminal GST; dsDNA, one strand shown
# Chain of ETV1 (P50549 whole entry): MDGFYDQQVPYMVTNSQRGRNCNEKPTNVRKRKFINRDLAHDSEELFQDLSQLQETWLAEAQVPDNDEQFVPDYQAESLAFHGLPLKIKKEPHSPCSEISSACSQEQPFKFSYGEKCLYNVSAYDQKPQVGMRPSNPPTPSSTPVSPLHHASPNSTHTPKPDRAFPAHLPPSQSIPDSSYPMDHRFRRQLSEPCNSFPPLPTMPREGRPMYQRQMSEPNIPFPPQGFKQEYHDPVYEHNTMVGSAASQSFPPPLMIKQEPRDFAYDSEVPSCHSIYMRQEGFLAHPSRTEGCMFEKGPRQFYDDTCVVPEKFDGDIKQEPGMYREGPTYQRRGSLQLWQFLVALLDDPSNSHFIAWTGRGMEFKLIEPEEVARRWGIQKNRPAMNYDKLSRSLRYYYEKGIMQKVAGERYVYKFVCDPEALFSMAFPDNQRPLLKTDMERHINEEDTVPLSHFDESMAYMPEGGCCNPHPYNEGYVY
# Procedure, shortened: as §1
sequence,measurement,setting,value
ACGTTA,binding signal,[1],"1.13 fold enrichment (6-mer frequency, TF over GST control)"
same,binding signal,[2],"1.11 fold enrichment (6-mer frequency, TF over GST control)"
same,binding signal,[3],"1.04 fold enrichment (6-mer frequency, TF over GST control)"
same,binding signal,[4],"1.18 fold enrichment (6-mer frequency, TF over GST control)"
same,binding signal,[5],"1.11 fold enrichment (6-mer frequency, TF over GST control)"
same,binding signal,[6],"1.03 fold enrichment (6-mer frequency, TF over GST control)"
same,binding signal,[7],"1.28 fold enrichment (6-mer frequency, TF over GST control)"
same,binding signal,[8],"1.09 fold enrichment (6-mer frequency, TF over GST control)"
same,binding signal,[9],"1.17 fold enrichment (6-mer frequency, TF over GST control)"
same,binding signal,[10],"1.05 fold enrichment (6-mer frequency, TF over GST control)"
